Screening results (PubChem BioAssay)
TAR Tat displ = HIV-1 TAR-Tat binding disruption | HIV-1 TAR RNA, Tat peptide displacement FRET; hits give high values | z-score (no concentration beside the values) | 100,000 tested, 0.6% active | AID 1259389; active = z-score of 3 or more in at least 2 runs
CDC25B-CDK2 inh = human CDC25B-CDK2/CyclinA binding inhibition. P30305+P24941. HTRF CDC25B-CDK2/CyclinA binding, anti-His/anti-Flag; hits give high values. z-score (test concentration not listed). 94,000 tested, 0.72% active; in the data active = z-score above about 3.2
Large screens that a line does not name were inactive; ! = repeats disagree. Only some compounds are listed: those with a hit (about 0.93% of all), similar ones and a draw of the others.

CC1(C)CC(=O)C2=C(C1)Nc1ccccc1N(Cc1ccc(F)cc1)C2c1ccco1 (configuration not stated)	none (no result: CDC25B-CDK2 inh)
COC(=O)c1c(NC(=O)c2ccc3c(c2)OCCO3)sc2c1CCC2	none (no result: CDC25B-CDK2 inh)
CN1C(=O)c2ccccc2Sc2ccc(NC(=O)N3CCN(C4CCCCC4)CC3)cc21	none
CC(C)NC(=O)Cn1nc(-c2ccco2)ccc1=O	none (no result: CDC25B-CDK2 inh)
CC(C)N(C(=S)Nc1ccc2nc3c4ccccc4c4ccccc4c3nc2c1)C(C)C	CDC25B-CDK2 inh 10.1 (no result: TAR Tat displ)
CN(C1CCCCC1)S(=O)(=O)N1CCCC(C(=O)NC2CCCCC2)C1 (configuration not stated)	none (no result: CDC25B-CDK2 inh)
O=C1c2ccccc2-c2onc3c(N4CCN(C5CCCCC5)CC4)cc(NCCO)c1c23	none
Cc1ccc2ncnc(Nc3ccc(C)c(C)c3)c2c1	none (no result: TAR Tat displ)
O=C(O)c1ccc(N2CN(Cc3ccccc3)CC(c3ccc([N+](=O)[O-])o3)=N2)cc1	none
CC1Cc2cc(S(=O)(=O)NCc3ccco3)ccc2N1C(=O)C1CCC1 (configuration not stated)	none (no result: CDC25B-CDK2 inh)
Cn1c(C(=O)Nc2ccc(Oc3ccccc3)cc2)cc2c(=O)n3ccccc3nc21	none (no result: CDC25B-CDK2 inh)
CCOc1cccc(-c2nc3c(c(=O)[nH]2)Cc2cc(Br)ccc2O3)c1O	none
CC(=O)N1N=C(COc2ccccc2Br)OC1/C=C/c1ccccc1 (configuration not stated)	none (no result: CDC25B-CDK2 inh)
O=C(CCc1nc2sc3c(c2c(=O)[nH]1)CCCCC3)NC1CCCCC1	none (no result: CDC25B-CDK2 inh)
COc1ccc(C2CC(=O)N3CN(Cc4ccco4)CSC3=C2C#N)cc1OC (configuration not stated)	CDC25B-CDK2 inh 5.5
COC(=O)c1cccc2c1NC(c1ccc(Br)cc1)C1CC=CC21 (configuration not stated)	none
CC(C)OCCCNC(=O)c1c(O)c2c([nH]c1=O)CCCC2	none (no result: CDC25B-CDK2 inh)
CC(c1ccccc1)N1CSC2=C(C#N)C(c3cccs3)CC(=O)N2C1 (configuration not stated)	TAR Tat displ 9.76, CDC25B-CDK2 inh 4.42
COc1ccccc1N1CCN(S(=O)(=O)c2c(C)nc3scc(C)n3c2=O)CC1	none
CC1(C(=O)O)NCCc2c1[nH]c1ccccc21 (configuration not stated)	CDC25B-CDK2 inh 10.4
COc1cccc(C2CC(=O)N3CN(c4ccc(N(C)C)cc4)CSC3=C2C#N)c1 (configuration not stated)	CDC25B-CDK2 inh 7.2
COCCNc1cc(N2CCCC2)c2noc3c2c1C(=O)c1ccccc1-3	none
O=C(Nc1nnc(-c2ccco2)s1)C(=O)c1c[nH]c2ccccc12	TAR Tat displ 17.3
CN(CCO)CCNc1cc(N2CCOCC2)c2noc3c2c1C(=O)c1ccccc1-3	none
O=C(Nc1cccnc1)c1ccc2cccc(O)c2n1	TAR Tat displ 6.36 (no result: CDC25B-CDK2 inh)
NCCc1ccc(O)c(O)c1	TAR Tat displ 24.6
CCCNC(=S)Nc1ccc2nc3c4ccccc4c4ccccc4c3nc2c1	CDC25B-CDK2 inh 11.3 (no result: TAR Tat displ)
CC1=CCC2(C(=O)OC(C)(C)OC2=O)C(c2ccc(Br)cc2)C1 (configuration not stated)	none (no result: TAR Tat displ)
O=C(CSc1nc2ncccc2o1)Nc1cccc(F)c1	none (no result: CDC25B-CDK2 inh)
COc1ccc(NS(=O)(=O)c2ccc3c4c(cccc24)C(=O)N3)cc1	none
CCOCCCNc1cc(N2CCOCC2)c2noc3c2c1C(=O)c1ccccc1-3	TAR Tat displ 6.83
COC(=O)c1ccc(N2CSC3=C(C#N)C(c4ccc(F)cc4)CC(=O)N3C2)cc1 (configuration not stated)	CDC25B-CDK2 inh 6.6
CN1CCc2c(sc(-n3cccc3)c2CNC(=O)Nc2ccc3c(c2)OCCO3)C1	none (no result: CDC25B-CDK2 inh)
CNC(=O)c1c(-c2ccccc2)nc2n1CCS2(=O)=O	none
C=CCNC(=O)Nc1ccc2nc(-c3ccccc3)c(-c3ccccc3)nc2c1	none (no result: TAR Tat displ)
O=C1N(Cc2ccccc2Cl)c2ccccc2S(=O)(=O)N1Cc1ccc(F)cc1	none (no result: CDC25B-CDK2 inh)
Clc1ccc(OCCCSCc2nc3ccccc3[nH]2)cc1	none
CCOC(=O)[C@@H]1Nc2ccc(C(=O)O)cc2[C@@H]2C=CC[C@H]12	TAR Tat displ 16.6, CDC25B-CDK2 inh 14.6
COc1ccc(-c2nc(SCc3cc(=O)n4c(C)csc4n3)n[nH]2)cc1	none (no result: CDC25B-CDK2 inh)
COC(=O)c1ccc([C@H]2Nc3ccc(S(=O)(=O)Nc4ccccc4F)cc3[C@H]3C=CC[C@H]32)cc1	none (no result: TAR Tat displ)
COCCNC(=O)Nc1ccc2sc(NS(=O)(=O)c3ccccc3)nc2c1	none (no result: CDC25B-CDK2 inh)
O=C(NCc1ccccn1)c1cc2c(s1)-c1ccc(Cl)cc1S(=O)(=O)C2	none
COc1ccc(-c2ccc(NS(=O)(=O)c3cc(C)c(C)cc3OC)cc2)nn1	none (no result: CDC25B-CDK2 inh)
CC1(C)N([O-])C2=C(c3ccccc3C2=O)[N+](=O)C1(C)C	CDC25B-CDK2 inh 16.8 (no result: TAR Tat displ)
CCC(=O)Nc1ccc2nc(SCC(N)=O)sc2c1	none
Cc1ccc2c(c1)C1C=CCC1C(C(=O)O)N2 (configuration not stated)	none
CC(C)(C)c1csc(-c2ccc(/C=C(\C#N)S(C)(=O)=O)cc2)n1	none (no result: TAR Tat displ)
Cc1cc(C)n2c(n1)nc1ccccc12	none (no result: TAR Tat displ)
O=C(O)c1cc(=O)c2cccc(O)c2[nH]1	TAR Tat displ 5.31 (no result: CDC25B-CDK2 inh)
Nc1ccc2nc(SCC(=O)Nc3ccc4nc(SCC(=O)NC5CC5)sc4c3)sc2c1	CDC25B-CDK2 inh 19 (no result: TAR Tat displ)
ON=C(c1nc2ccccc2[nH]1)c1nc2ccccc2[nH]1	none (no result: TAR Tat displ)
CC1=C(c2ccccc2)S(=O)(=O)NC1=NCCCN1CCN(c2cc(C)ccc2C)CC1	CDC25B-CDK2 inh 13.3
CC(=O)N1CCc2cc(S(=O)(=O)CCC(=O)NCC3CCCO3)ccc21 (configuration not stated)	none (no result: CDC25B-CDK2 inh)
N#CC1=C2SCN(C3CCCC3)CN2C(=O)CC1c1ccc(Cl)cc1 (configuration not stated)	none
O=c1cc(-c2ccccc2)oc2cc(O)c(O)c(O)c12	TAR Tat displ 29.3 (no result: CDC25B-CDK2 inh)
COc1ccc(S(=O)(=O)OCC(F)([N+](=O)[O-])[N+](=O)[O-])cc1Br	CDC25B-CDK2 inh 4.15 (no result: TAR Tat displ)
CCOc1ccc(C2CC(=O)N3CN(Cc4cccnc4)CSC3=C2C#N)cc1 (configuration not stated)	CDC25B-CDK2 inh 6.77
CCOC(=O)c1c(NC(C)=O)c2c3c(sc2n1Cc1cn2ccccc2n1)CCCC3	none (no result: CDC25B-CDK2 inh)
COc1ccccc1C1CC(=O)N2CN(Cc3ccco3)CSC2=C1C#N (configuration not stated)	none
CSc1ccc(CCNC(=O)c2noc3c2CCc2sccc2-3)cc1	none (no result: CDC25B-CDK2 inh)
Cc1nc2cc(Nc3nnc(-c4ccc(Cl)cc4)c4ccccc34)ccc2n1C	CDC25B-CDK2 inh 14 (no result: TAR Tat displ)
N#CC1=C2SCN(c3ccc(Br)cc3)CN2C(=O)CC1c1cccs1 (configuration not stated)	none
O=C1c2ccccc2C(=O)c2c1oc(C(F)(F)F)c2C(=O)c1ccc2ccccc2c1	CDC25B-CDK2 inh 9.3 (no result: TAR Tat displ)
O=C(Nc1c(C(=O)c2ccc(F)cc2)oc2ccccc12)c1csnn1	none
Cc1ccccc1C(=O)Nc1nc(SCc2ccc(Cl)cc2)n[nH]1	none (no result: TAR Tat displ)
Cc1csc2nc(CN(C)c3ccccc3)cc(=O)n12	TAR Tat displ 4.55 (no result: CDC25B-CDK2 inh)
CCNc1cc(N2CCOCC2)c2noc3c2c1C(=O)c1ccccc1-3	TAR Tat displ 11.2
CCc1cccc2c1N[C@@H](c1ccc(C(=O)O)cc1)[C@H]1CC=C[C@@H]21	none (no result: TAR Tat displ)
Fc1ccc(COc2ccc(C3SCCS3)cc2)cc1	none (no result: TAR Tat displ)
Cc1nn2c3c(cnc2c1-c1ccc(Cl)cc1)C(=O)CC(c1ccccc1)C3 (configuration not stated)	none
Cc1ccc(S(=O)(=O)Nc2cccc3ncccc23)cc1	none (no result: TAR Tat displ)
